Results filed as inconclusive are left out. Calls of active or inactive are those of the source. Unless noted, how the calls were made is not given here.
Key:
[1] = qHTS profiling of the MIPE4 collection as inhibitors of Plasmodium falciparum (3D7) proliferation (AID 743344);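 further: scaled between DMSO vehicle wells and 0.29 µM artemisinin as full inhibition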; conditions: P. falciparum 3D7 in erythrocytes, SYBR Green DNA fluorescence, 72 h; at 28.5 µM unless noted
Method in brief: (§1)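 Parasite DNA was quantified by SYBR Green I fluorescence (ex 485, em 535 nm) after overnight lysis in saponin/Triton buffer at room temperature. Cultures at 0.3% parasitemia and 2.5% hematocrit were first exposed to compound for 72 h at 37 C; signals were normalised to artemisinin (0.29 uM) and vehicle wells.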

[2] = qHTS profiling of the MIPE4 collection as inhibitors of Plasmodium falciparum (DD2) proliferation (AID 743345); conditions: P. falciparum Dd2 in erythrocytes, SYBR Green DNA, 72 h; at 28.5 µM unless noted
Method in brief: as §1

[3] = qHTS profiling of the MIPE4 collection as inhibitors of Plasmodium falciparum (HB3) proliferation (AID 743347);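 further: plate controls were DMSO vehicle wells for no effect and artemisinin wells for full effect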; conditions: P. falciparum HB3 in erythrocytes, SYBR Green DNA, 72 h; at 28.5 µM unless noted
Method in brief: as §1

[4] = High-throughput drug toxicity screening in the BPDCN cell line Gen2.2 (AID 1224824); conditions: Gen2.2 BPDCN cells; at 45.8 µM (top of the series) unless noted;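 further: cells exposed to compounds for 48 h before reading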
Method in brief: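 Readout is ATP luminescence from Gen2.2 cells after two days of drug exposure in serum-containing medium at 37 °C. Values express percent activity, with vehicle defining full signal and 9.2 uM bortezomib defining zero.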

[5] = High-throughput drug toxicity screening in the BPDCN cell line Cal-1 (AID 1224825); conditions: Cal-1 BPDCN cell viability, qHTS; at 45.8 µM (top of the series) unless noted
Method in brief: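 CellTiter-Glo luminescence after 48 h compound exposure; percent activity scaled with DMSO as 100% and bortezomib (9.2 uM final) as 0%. Cal-1 cells seeded at 500/well in RPMI, 10% FBS, no phenol red.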

[6] = qHTS assay for measurement of the activity of small molecule inhibitors on Zika virus induced Caspase-3 activity in human iPSC derived neural progenitor cells (hNPCs) (AID 1224857; active means well fitted curve in the direction sought with a large enough effect; an effect the other way counts as inactive or inconclusive; further: nearly all actives have a fitted effect of over 65% in size; further: potency means the concentration at half of the fitted maximal effect)
Method in brief: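 Values are percent inhibition of virus-induced caspase-3/7 signal, scaled between uninfected cells and ZIKV-infected cells. Infection used 2 FFU/cell for 6 h after 1 h compound exposure.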

[7] = qHTS assay for measurement of the activity of small molecule inhibitors on Zika virus induced Caspase-3 activity in human astrocytoma cells (AID 1224859; active means well fitted curve in the direction sought with a large enough effect; an effect the other way counts as inactive or inconclusive;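 further: plate controls were ZIKV-infected untreated cells for no effect and uninfected cells for full effect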)
Method in brief: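 Compound added 1 h pre-infection; ZIKV 2 FFU/cell on SNB-19 cells, 6 h, 37 C/5% CO2. Caspase-Glo 3/7 luminescence; values as % inhibition of ZIKV-induced caspase activity.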

[8] = qHTS Screen of the MIPE 4.0 Collection Against Ewings Sarcoma (TC71) (AID 1259253; active means well fitted curve in the direction sought with a large enough effect; an effect the other way counts as inactive or inconclusive; further: nearly all actives have a fitted effect of over 40% in size; further: potency means the concentration at half of the fitted maximal effect)
Method in brief: (§2)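 Dose series incubated 48 h with cells in RPMI plus 5% FBS, glutamine and penicillin/streptomycin; cell viability then quantified via CellTiter-Glo.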

[9] = qHTS Screen of the MIPE 4.0 Collection Against Ewings Sarcoma (EW8) (AID 1259255; active means well fitted curve in the direction sought with a large enough effect; an effect the other way counts as inactive or inconclusive; further: nearly all actives have a fitted effect of over 35% in size; further: potency means the concentration at half of the fitted maximal effect;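 on viability: 100% = DMSO-treated cells and 0% = medium-only wells without cells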)
Method in brief: as §2

[10] = qHTS Screen of the MIPE 4.0 Collection Against Ewings Sarcoma (TC32) (AID 1259256; active means well fitted curve in the direction sought with a large enough effect; an effect the other way counts as inactive or inconclusive; further: nearly all actives have a fitted effect of over 45% in size; further: potency means the concentration at half of the fitted maximal effect)
Method in brief: as §2

[11] = qHTS profiling for inhibitors of Plasmodium falciparum (HB3) proliferation (AID 743324; active means well fitted curve in the direction sought with a large enough effect; an effect the other way counts as inactive or inconclusive;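 further: 100% = DMSO vehicle wells and 0% = artemisinin-treated control wells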); conditions: Plasmodium falciparum HB3 blood-stage proliferation; at 28.7 µM (top of the series) unless noted
Method in brief: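 SYBR Green fluorescence (485 ex/535 em) of lysed cultures, incubated overnight at room temperature in the dark, quantifies parasite DNA. Infected erythrocytes at 0.3% parasitemia and 2.5% hematocrit were exposed 72 h; values normalized to DMSO and 0.29 uM artemisinin controls.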

[12] = qHTS profiling of the MIPE4 collection as inhibitors of Plasmodium falciparum (DD2) proliferation (Rep 2) (AID 743346); conditions: P. falciparum Dd2 in erythrocytes, SYBR Green DNA, 72 h; at 28.5 µM unless noted
Method in brief: as §1

[13] = Identifying Small Molecule Inhibitors of Pancreatic Cancer Stem Cells (SN12C, Adherent) (AID 1259358; active means well fitted curve in the direction sought with a large enough effect; an effect the other way counts as inactive or inconclusive;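 further: cell survival measured after 48 h of compound exposure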)
Method in brief: (§3)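 Endpoint: ATP-based luminescence, 48 h drug exposure. Bortezomib at 9.2 uM final as full-kill control; DMSO vehicle as negative control; activity normalized between vehicle and cell-free wells.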

[14] = Identifying Small Molecule Inhibitors of Pancreatic Cancer Stem Cells (SN12C, Spheroid) (AID 1259360; active means well fitted curve in the direction sought with a large enough effect; an effect the other way counts as inactive or inconclusive; further: potency means the concentration at half of the fitted maximal effect;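 on viability (% of control): 100% = DMSO-treated cells and 0% = wells without cells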); conditions: Potency: SN12C spheroid viability
Method in brief: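 Luminescent ATP readout (CellTiter-Glo) quantifies surviving cells after a 48 h drug incubation. Normalization uses DMSO wells as no inhibition and media-only wells as full inhibition; bortezomib served as positive control.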

[15] = Identifying Small Molecule Inhibitors of Pancreatic Cancer Stem Cells (A278, Adherent) (AID 1259361; active means well fitted curve in the direction sought with a large enough effect; an effect the other way counts as inactive or inconclusive;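 further: viability read after 48 h compound exposure; nearly all actives have a fitted effect of over 35% in size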;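 on viability (% of control): 100% = DMSO-treated cells and 0% = cell-free media-only wells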)
Method in brief: as §3

Row | Structure (SMILES) | parasite growth, % of DMSO control [1] [%] | parasite growth remaining, % of DMSO control (lower = more inhibition) [2] [%] | growth, % of control [3] [%] | cell viability, % of control (lower = more cytotoxic) [4] [%] | viability (% of control) [5] [%] | Potency [6] | Potency [7] | Potency [8] | Potency [9] | Potency [10] | remaining proliferation (% of control), lower = more inhibition [11] [%] | parasite growth, % of control (lower = inhibition) [12] [%] | Potency [13] | Potency [14] | IC50 (viability decrease) [15]
1 | NC[C@H]1O[C@H](O[C@@H]2[C@@H](O)[C@@H](O[C@H]3O[C@H](CO)[C@@H](O)[C@H](N)[C@@H]3O)[C@H](N)C[C@@H]2N)[C@H](O)[C@@H](O)[C@H]1O | 96.1 | 100 | 66.9 | 161 | 98.4 | inactive | inactive | inactive | inactive | – | – | – | – | – | –
2 | CN1N=C(N)c2cn([C@@H]3O[C@H](COP(=O)(O)O)[C@@H](O)[C@@H]3O)c3ncnc1c23 | 82.4 | 100 | 98.6 | 199 | 76.2 | inactive | inactive | 7.43 µM (active) | 13.2 µM (active) | 2.64 µM (active) | – | – | – | – | –
3 | CCC=CC[C@H]1C(=O)CC[C@@H]1CC(=O)OC | 62.5 | 109 | 79.8 | 137 | 107 | inactive | inactive | 16.6 µM (active) | inactive | – | 113 | 86.4 | inactive | inactive | inactive
4 | COc1cc([C@H]2Oc3cc([C@H]4Oc5cc(O)cc(O)c5C(=O)[C@H]4O)ccc3O[C@H]2CO)ccc1O | 7.9 | 18.5 | 12.9 | 181 | 85.4 | inactive | inactive | 14.8 µM (active) | 9.35 µM (active) | 16.6 µM (active) | – | 16.1 | – | – | –
5 | CNC1[C@H](O)C(O[C@@H]2C(O)C(O[C@H]3O[C@H]([C@@H](C)NC)CC[C@H]3N)[C@@H](N)C[C@H]2N)OC[C@]1(C)O (stereo partly specified) | – | – | 99.6 | 116 | 101 | 18.7 µM (active) | inactive | inactive | inactive | inactive | – | – | – | – | –
6 | OC(c1cc(C(F)(F)F)nc2c(C(F)(F)F)cccc12)C1CCCCN1 (stereo unspecified) | 11 | 9.36 | 61.8 | 9.36 | 7.54 | inactive | inactive | 20.9 µM (active) | 20.9 µM (active) | 26.4 µM (active) | – | 23.2 | – | – | –
7 | COc1nccc(-c2c(-c3ccc(F)cc3)ncn2C2CCNCC2)n1 | 36.4 | 51.4 | 35.6 | 136 | 73.4 | inactive | inactive | 5.9 µM (active) | 9.35 µM (active) | 16.6 µM (active) | – | – | – | – | –
8 | N#CC1(c2cccc(C(=O)Nc3cc(Oc4ccc5nc(NC(=O)C6CC6)sc5n4)ccc3F)c2Cl)CC1 | 14.7 | 28.8 | 9.87 | 7.3 | 43.3 | inactive | inactive | 16.6 µM (active) | 20.9 µM (active) | – | – | 30.3 | – | – | –
9 | Cc1cccc2c1CC[C@H](CN1CCC(c3c(Cl)cccc3Cl)CC1)C[C@@H]2O | 8.94 | – | 9.19 | 140 | 43.1 | inactive | inactive | 5.9 µM (active) | 14.8 µM (active) | – | – | – | – | – | –
10 | COc1ccc2c(c1)CC[C@H]1[C@@H]2CC[C@]2(C)[C@@H](NCCCCCCN3C(=O)C=CC3=O)CC[C@H]12 | – | 95.3 | – | 154 | 43 | inactive | inactive | 16.6 µM (active) | inactive | – | – | – | – | 20.9 µM (active) | 20.9 µM (active)
11 | Cc1ccc(C2=Nc3ccc(Cl)cc3OC2)cc1 | 30.3 | 94.3 | 55.7 | 73.9 | 85 | inactive | inactive | 4.69 µM (active) | 16.6 µM (active) | – | – | 26.5 | – | – | –
12 | Nc1ccn([C@@H]2O[C@H](CO)[C@@H](O)[C@H]2O)c(=O)n1 | 89.8 | 97.8 | 108 | 86.2 | 11.3 | inactive | inactive | 0.0332 µM (active) | 0.0935 µM (active) | – | – | 117 | – | – | –
13 | O=C(O)C1=CO[C@@H](O[C@@H]2O[C@H](CO)[C@H](O)[C@H](O)[C@H]2O)[C@@H]2C(CO)=CC[C@H]12 | 99.8 | 96.1 | 103 | 78.1 | 23.1 | inactive | inactive | 16.6 µM (active) | inactive | inactive | – | 83.9 | – | – | –
